From PubChem
MBD2 inh – inhibitors of human MBD2 binding to methylated oligonucleotide. TR-FRET. inhibition, % at 4.4 µM. actives 0.31% (n = 370,000). AID 686964; in the data active means inhibition above about 13%
Target sequence (Q9UBB5 whole entry, looked up): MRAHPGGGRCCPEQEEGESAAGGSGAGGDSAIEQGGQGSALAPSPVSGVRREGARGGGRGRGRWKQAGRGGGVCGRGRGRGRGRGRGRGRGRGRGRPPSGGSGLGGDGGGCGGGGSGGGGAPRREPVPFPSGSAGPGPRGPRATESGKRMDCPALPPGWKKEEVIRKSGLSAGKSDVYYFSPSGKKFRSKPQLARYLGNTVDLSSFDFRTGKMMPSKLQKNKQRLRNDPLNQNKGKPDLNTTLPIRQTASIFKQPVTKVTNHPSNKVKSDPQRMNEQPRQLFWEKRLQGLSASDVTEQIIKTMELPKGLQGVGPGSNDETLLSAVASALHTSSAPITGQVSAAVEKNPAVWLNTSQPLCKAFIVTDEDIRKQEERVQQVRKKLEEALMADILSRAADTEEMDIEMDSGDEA
UHRF1 binding – UHRF1 methyl-DNA binding inhibition | AID 687016 | actives 0.75% (n = 370,000) | UHRF1 binding to methylated oligo, TR-FRET | inhibition, % at 4.4 µM; in the data active means inhibition above about 21%;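 further: UHRF1 SRA domain binding a hemimethylated CpG hairpin DNA probe; 0% = median of test compound wells and 100% = reference inhibitor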
LEDGF integ inh – blocks HIV-1 LEDGF/p75-dependent DNA integration. TR-FRET IN-LEDGF/p75 DNA integration, Eu/Cy5. inhibition, % at 3.7 µM. actives 0.64% (n = 370,000);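 active means inhibition above the screen-wide mean plus 3 SD, cut at about 13% in these data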;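 further: signal is the Cy5 over europium emission ratio at 671 and 618 nm; 0% = plate median of compound wells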
DNMT1 inh – inhibitors of human DNMT1; actives 0.83% (n = 360,000); DNMT1 molecular beacon, Hinp1I cleavage, fluorescence; inhibition (reported as % activation of signal), % at 10 µM; in the data active means inhibition above about 50%
rCAG binder-1 – molecules binding r(CAG) RNA repeats | inhibition, % at 3 µM | AID 651821 | r(CAG) RNA repeat, TO-PRO-1 dye displacement fluorescence | actives 1.3% (n = 370,000);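 active means inhibition above the plate cutoff, the mean of all test compounds on that plate plus 3 SD, cut at about 35% in these data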;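 further: 0% = DMSO alone and 100% = 100 µM mitoxantrone as full dye displacement; higher means more dye released from RNA so lower well fluorescence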
PG9 binder – small molecules binding HIV-1 gp120 antibody PG9 | TR-FRET gp120-PG9 antibody binding | actives 0.43% (n = 360,000) | inhibition, % at 6.7 µM; in the data active means inhibition above about 8.5%
rCAG bind conf – r(CAG) RNA repeat binding, confirmation; actives 70% (n = 4,300); inhibition, % at 3 µM; shares compounds with rCAG binder-1; TO-PRO-1 dye displacement fluorescence;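 active means inhibition above a per-plate cutoff, the mean inhibition of sample wells plus 3 SD, cut at about 35% in these data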;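 further: loss of TO-PRO-1 fluorescence as compound displaces dye from 1x1 AA loop RNA; 0% = DMSO only wells and 100% = 100 µM mitoxantrone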
dCAG dye counter – counter-screen for rCAG RNA binders: DNA CAG dye complex inhibitors; shares compounds with rCAG binder-1; d(CAG) DNA oligo TO-PRO-1 dye displacement, fluorescence; inhibition, % at 3 µM; actives 94% (n = 4,300); AID 652068;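 active means inhibition above its plate's cutoff, the mean test-well inhibition plus 3 SD, cut at about 4.8% in these data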;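 further: 0% = DNA dye mix with DMSO and 100% = 100 µM mitoxantrone; hits displace the dye from DNA and so lower well fluorescence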
dCAG dye DR – DNA CAG dye complex inhibition, dose response counter-screen; actives 20% (n = 250); AID 686960; IC50, µM; DNA CAG/GTC duplex TO-PRO-1 dye displacement fluorescence; shares compounds with rCAG binder-1; in the data active means IC50 below about 10 µM
dCAG DNA bind – DNA CAG dye complex inhibition, late stage dose response; shares compounds with rCAG binder-1; actives 80% (n = 30); d(CAG) DNA duplex TO-PRO-1 dye displacement, fluorescence; AID 720649; IC50, µM
rCAG binder-2 – binds r(CAG) RNA repeats in late stage dose response; shares compounds with rCAG binder-1; r(CAG) RNA TO-PRO-1 dye displacement, fluorescence; IC50, µM; actives 100% (n = 30); AID 720651
* marks the source's active call; other numbers are inactive results; i = inactive; . = no result given. In the library only some 3.5% were active in any assay of this set; here they are far more common. Unless noted, how the calls were made is not given here.

SMILES	MBD2 inh	UHRF1 binding	LEDGF integ inh	DNMT1 inh	rCAG binder-1	PG9 binder	rCAG bind conf	dCAG dye counter	others
CCc1nnc(NS(=O)(=O)c2ccc(NC(=O)C(c3ccccc3)c3ccccc3)cc2)s1	-1.7	-0.1	-2.5	-1.6	84.5*	0.0	71.7*	33.9*	dCAG dye DR=9.25*
Clc1cccc(-c2nc3ccc(Br)cn3c2Cc2ccccc2)c1	2.1	9.5	-0.1	19.4	49.5*	0.8	13.4	4.3
CCC(=O)Nc1ccc(OCC2CCCO2)cc1 (stereo unspecified)	-4.6	-1.7	-1.0	-0.3	-0.4	1.1	.	.
NC(Cc1ccc(C(F)(F)F)cc1)c1csc(NC(=O)Nc2ccccc2)n1 (stereo unspecified)	1.1	1.3	4.8	-32.1	35.0*	1.5	16.3	7.5*
S=c1[nH]nc(-c2cc(-c3ccccc3)n[nH]2)n1N=Cc1c[nH]c2ccccc12	-0.9	0.9	-2.6	.	78.4*	.	65.7*	22.8*
Cn1cccc1/C=C1\SC(=S)N(NC(=O)c2ccccc2O)C1=O	-0.3	-7.3	-1.6	2.5	33.0	-0.5	.	.
CCc1nnc(NS(=O)(=O)c2ccc(N/C=C\C(=O)c3ccc4ccccc4c3)cc2)s1	2.9	-2.2	0.2	5.8	70.9*	1.9	85.5*	61.0*
COc1ccc(CC(N)c2csc(NC(=O)Nc3ccc(F)cc3)n2)cc1 (stereo unspecified)	0.4	-1.5	0.5	-40.4	42.6*	1.5	21.2	9.5*
CCOC(=O)c1ccc(S(=O)(=O)Nc2cc(S(=O)(=O)Nc3ccc(OC)cc3)ccc2O)cc1	-2.1	3.3	-4.0	-0.6	61.9*	0.9	51.8*	21.7*
CC(C)(C)c1ccc(CC(=O)N2CCC2(C)C(=O)NS(=O)(=O)c2ccccc2Cl)cc1 (stereo unspecified)	1.7	2.2	-2.5	0.0	40.6*	-1.3	34.2	8.3*
O=S(=O)(Nc1nc2ccccc2nc1N1CCN(c2ccccc2)CC1)c1ccc(F)cc1	0.2	-1.4	0.9	-10.5	69.1*	-1.7	67.2*	28.3*
CCSc1nnc(NC(=O)CC)s1	-10.1	-0.8	-1.4	0.1	-0.1	-1.2	.	.
COc1ccc(CN2CCNC(=O)C2CC(=O)NCCN2CCCCC2=O)c(F)c1 (stereo unspecified)	-3.4	-4.5	1.9	-2.6	-1.7	-0.9	.	.
Cc1ccc(OCC(=O)Nc2nnc(S(=O)(=O)N3CCCCCC3)s2)cc1	-3.1	-1.6	-4.6	7.1	18.1	0.7	.	.
COc1ccc(CN2C(=O)c3ccccc3C2c2nnnn2-c2c(C)cccc2C)cc1OC (stereo unspecified)	-4.6	-1.5	1.0	.	3.7	-1.4	.	.
CC[C@@H]1C=C(C(=O)O)[C@H](c2ccc3c(c2)OCO3)N1S(=O)(=O)c1ccc(C)cc1	-7.1	-1.8	0.9	1.5	6.9	-2.4	.	.
CCc1ncc(CN2CCCCC2C(=O)Nc2ccc(Oc3ccccc3)nc2)cn1 (stereo unspecified)	-1.3	0.5	1.9	-0.6	-4.1	-1.4	.	.
COc1cc(/C=C2\SC(=S)N(NC(=O)c3ccccc3OC)C2=O)ccc1O	-6.5	1.3	1.8	-2.0	58.0*	-5.9	50.6*	19.1*
Cc1cccc(NC(=O)CSc2nnc(SCc3ccc(Cl)cc3)s2)c1	-2.1	1.9	-2.9	.	7.5	.	.	.
Cc1ccc(NC(=S)N(Cc2ccc(Cl)cc2)Cc2ccc(C(=O)O)cc2)cc1Cl	2.8	2.1	6.2	1.2	76.2*	-1.1	69.5*	28.5*	dCAG dye DR=i
O=C(O)c1cccc(NC(=O)c2cccc(S(=O)(=O)N3CCc4ccccc4C3)c2)c1	-0.5	2.6	0.6	-1.6	37.0*	3.2	22.7	4.5*
Cc1ccc(CS(=O)(=O)Cc2ccc(C(=O)NC3CC3)o2)cc1	0.4	3.6	-5.9	-0.3	-4.3	0.2	.	.
O=C(O)CCCCCn1c(O)c(C=C2N=c3ccccc3=N2)sc1=S	-8.0	-4.5	-0.4	7.6	83.5*	-0.1	64.6*	29.0*	dCAG dye DR=i;dCAG DNA bind=2.41*;rCAG binder-2=0.981*
Cc1ccc(CNCC(O)c2ccccc2)s1 (stereo unspecified)	1.4	-1.2	-3.0	1.1	0.9	0.1	.	.
COCCCNC(=S)N(Cc1ccccc1)Cc1nc2ccccc2c(=O)[nH]1	-4.6	1.4	-0.8	1.5	-4.3	0.0	.	.
SMILES	MBD2 inh	UHRF1 binding	LEDGF integ inh	DNMT1 inh	rCAG binder-1	PG9 binder	rCAG bind conf	dCAG dye counter	others
COc1cc2c(cc1NC(=S)NC(=O)/C=C/c1ccc(OC)c(OC)c1)oc1ccccc12	-4.3	0.7	-0.1	3.0	7.0	-3.0	.	.
COC(=O)[C@]12C[C@H](CC(=O)NCc3cccc4ccccc34)C(=O)N(Cc3ccccc3)C1=C[C@H](C(C)(C)C)O[C@@H]2C	3.5	-1.9	-2.4	.	4.8	-0.3	.	.
CC(C)C(N)c1csc(NC(=O)Nc2cccc(C(F)(F)F)c2)n1 (stereo unspecified)	-3.5	-0.8	9.0	-4.9	41.9*	0.0	44.8*	4.2	dCAG dye DR=>29.9
C[C@H]1CN([C@@H](C)CO)C(=O)CCCn2nncc2CO[C@@H]1CN(C)S(=O)(=O)c1ccc(-c2ccccc2)cc1	-8.2	-0.3	1.8	-4.4	6.6	0.3	.	.
COC(=O)c1sc(-c2ccc(Cl)cc2)cc1NC(=O)c1ccccc1C(=O)O	2.9	2.3	6.0	2.7	70.5*	4.5	80.0*	46.0*
CC(C)(C)Nc1c(C2CCNCC2)nc2c(OCc3ccccc3)cccn12	-0.2	3.7	3.6	-2.0	6.9	-0.5	.	.
COC(=O)c1sc(-c2ccc(C(C)(C)C)cc2)cc1NC(=O)c1ccccc1C(=O)O	-4.2	0.1	-0.4	8.9	70.1*	0.3	83.5*	46.1*
